Assay outcomes (PubChem BioAssay)
SKN-1 inh = inhibitors of C. elegans SKN-1; C. elegans VP596 Pgst-4::GFP/RFP ratio, acrylamide-induced, 24 h; inhibition, % at 21.8 µM; 360,000 tested, 0.49% active;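 active means interference check ratio from 0.5 to 1.5 plus GFP to RFP signal ratio inhibition reaching or exceeding a fixed threshold, cut at about 30% in these data, passing the limit was not always enough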
NR3A LBD binder = NR3A (human) ligand-binding domain modulation | NR3A LBD differential scanning fluorimetry, Tm shift; 0% = protein alone, 100% = glycine-bound protein | Tm shift relative to glycine control, % at 25 µM | 340,000 tested, 2.5% active | AID 1259313;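 active means melting temperature shift of at least 10% of the positive control shift, at one fixed dose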
NadD inh = inhibitors of Staphylococcus aureus NadD. purified NadD enzyme, colorimetric absorbance read-out. inhibition, % at 20 µM. 360,000 tested, 0.78% active. AID 602399; in the data active means inhibition above about 26%
Vif imaging = inhibitors of HIV Vif. 340,000 tested, 0.35% active. inhibition, % at 7.49 µM. HEK293T cells, Vif self-association by quenched fluorescence, imaging, 24 h; in the data active means inhibition above about 50%, passing the limit was not always enough; inconclusive means no clear call, values can overlap the other calls; inactive means below about 31%
esBAF inh = SWI/SNF esBAF complex inhibition; mouse ES cells, Bmi1-luciferase knock-in reporter, 24 h; 100% = twice the neutral-well signal; reporter increase, % at 12.5 µM; 350,000 tested, 2% active; in the data active means activation above about 40%; inconclusive means no clear call, values can overlap the other calls;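 further: a rise in the Bmi1 reporter signal indicates esBAF inhibition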
SMARCA2 activ = activators of SMARCA2 function. MG213 cells, MMTV-luciferase reporter, dexamethasone, overnight. activation, % at 9.1 µM. 370,000 tested, 1% active. AID 652017; in the data active means activation above about 7.8%
Each line names hits and unclear results; the compound was inactive in the other large screens; ! = a repeat was not active. Rows were chosen to be rich in hits. Some 5.2% of all compounds tested hit in one or more screens of this group.

CCCNC(=O)N1C[C@@H](C)[C@@H](OC)CN(C)C(=O)c2ccc(NS(=O)(=O)CC(F)(F)F)cc2OC[C@H]1C	none (no result: SKN-1 inh, NR3A LBD binder, NadD inh, Vif imaging, SMARCA2 activ)
CCCC[n+]1c2ccccc2cc2ccccc21	NR3A LBD binder 22.2
Cc1cc2c(N=O)c(NO)ccc2[nH]1	Vif imaging 54 (no result: SMARCA2 activ)
O=[N+]([O-])CC(c1ccccc1)c1c[nH]c2ccccc12 (stereo unspecified)	none
Cc1cc(N=Nc2ccc(C)c(N=Nc3cc(C)c(N)cc3N)c2)c(N)cc1N	NR3A LBD binder 10, NadD inh 30
C[C@@H]1CN([C@H](C)CO)C(=O)c2cc(C3=CCCCC3)cnc2O[C@H]1CN(C)C(=O)Nc1cccc(F)c1	none (no result: SKN-1 inh, NR3A LBD binder, NadD inh, Vif imaging, SMARCA2 activ)
Cc1ccccc1NC(=O)COC(=O)c1ccc(S(=O)(=O)N2CCCCCC2)cc1	none (no result: esBAF inh)
CCCCc1nnc(NC(=O)c2oc3ccccc3c2C)s1	esBAF inh 63 (no result: Vif imaging)
O=C1COc2ccc(C(=O)COC(=O)c3ccccc3[N+](=O)[O-])cc2N1	esBAF inh 77
Cc1nnc(NC(=O)c2ccc(-c3ccc([N+](=O)[O-])cc3)o2)s1	none
Cn1c(=O)c(-c2ccccc2)nn2c3ccccc3nc12	none
Cc1ccc(N=Nc2c(C)[nH]n(C(N)=S)c2=O)cc1	esBAF inh 57
COc1ccc(NC(=O)c2ccc(-c3csc(C)n3)cc2)cc1	esBAF inh 41.4
COc1ccccc1C1CC(c2cccc(NS(C)(=O)=O)c2)=NN1S(=O)(=O)c1ccccc1 (stereo unspecified)	SKN-1 inh 37
O=C(CCN1C(=O)c2ccccc2C1=O)Nc1ccc(-c2nc3ccccc3s2)cc1	none (no result: esBAF inh)
CN(CC(=O)Nc1ccc(F)cc1)C(=O)COC(=O)c1cccc(N(C)C)c1	esBAF inh 47.9
CCC(=O)Nc1cccc(NC(=S)NC(=O)c2ccc(Cl)cc2Cl)c1	none (no result: esBAF inh)
Cc1sc2nc(SCC(=O)c3cccs3)n(Cc3ccco3)c(=O)c2c1C	NR3A LBD binder 11
C[C@@H]1CN([C@@H](C)CO)C(=O)c2cc(-c3cccnc3)cnc2O[C@H]1CN(C)C(=O)Nc1ccccc1	none (no result: SKN-1 inh, NR3A LBD binder, NadD inh, Vif imaging, SMARCA2 activ)
O=C(O)c1ccc(Nc2nc(-c3ccccc3)nc3ccccc23)cc1	none
CC(=O)OCCN1C(=O)c2cccnc2C1=O	NR3A LBD binder 12.8
CO[C@@H]1CN(C)C(=O)c2ccc(NS(C)(=O)=O)cc2OC[C@@H](C)N(C)C[C@@H]1C	none (no result: SKN-1 inh, NR3A LBD binder, NadD inh, Vif imaging, SMARCA2 activ)
O=C(c1cc(-c2ccccc2O)on1)N1CCCCCC1	Vif imaging 74.5, esBAF inh 59.7
C[C@H]1CN([C@@H](C)CO)C(=O)c2cc(C3=CCCCC3)cnc2O[C@H]1CN(C)C(=O)CN1CCOCC1	none (no result: SKN-1 inh, NR3A LBD binder, NadD inh, Vif imaging, SMARCA2 activ)
O=C(/C=N/O)Nc1ccc2sc3ccccc3c2c1	NR3A LBD binder 34 (no result: esBAF inh)
COc1ccc(C(=O)Nc2ccc(NC(=O)c3ccccc3OC)nc2)cc1	NR3A LBD binder 25
CCCC1C2C(=O)N(c3ccccc3OC)C(=O)C2ON1c1ccccc1 (stereo unspecified)	NR3A LBD binder 20
CCc1ccc(NC(=O)CCc2nnc3ccc(N4CCC5(CC4)OCCO5)nn23)cc1	NR3A LBD binder 10.8
C[C@@H]1CN([C@@H](C)CO)C(=O)Cc2cc(NS(C)(=O)=O)ccc2O[C@H]1CN(C)Cc1ccc(Oc2ccccc2)cc1	none (no result: SKN-1 inh, NR3A LBD binder, NadD inh, Vif imaging, SMARCA2 activ)
Cc1ccc(SCC(=O)NC(C)(C)C)cc1	esBAF inh 55.8
C[C@H]1CN([C@@H](C)CO)C(=O)Cc2cc(NS(=O)(=O)c3cn(C)cn3)ccc2O[C@H]1CN(C)CC1CCCCC1	none (no result: SKN-1 inh, NR3A LBD binder, NadD inh, Vif imaging, SMARCA2 activ)
C[C@@H]1CCCCO[C@@H](CN(C)C(=O)c2ccccc2)[C@H](C)CN([C@H](C)CO)C(=O)c2cc(NS(=O)(=O)c3ccc(Cl)cc3)ccc2O1	none (no result: SKN-1 inh, NR3A LBD binder, NadD inh, Vif imaging, SMARCA2 activ)
O=C(C[C@H]1C[C@@H]2c3cc(NC(=O)NC4CCCC4)ccc3O[C@@H]2[C@@H](CO)O1)NCCN1CCCCC1	none (no result: SKN-1 inh, NR3A LBD binder, NadD inh, Vif imaging, SMARCA2 activ)
O=[N+]([O-])c1ccc(Nc2ccc(F)cc2)nc1	none (no result: esBAF inh)
COc1ccccc1OCc1csc(NC(=O)c2ccco2)n1	esBAF inh 77
S=C1SCN(Cc2ccccc2)CN1Cc1ccccc1	none
COC(=O)C[C@@H]1C[C@H]2c3cc(NS(=O)(=O)c4ccc(F)cc4)ccc3O[C@H]2[C@H](CO)O1	none (no result: SKN-1 inh, NR3A LBD binder, NadD inh, Vif imaging, SMARCA2 activ)
CC(C)CNS(=O)(=O)c1ccc(S(=O)(=O)N2CCCN(Cc3ccccc3)C2)cc1	NR3A LBD binder 12.7 (no result: SMARCA2 activ)
COc1ccccc1NC(=O)C(=O)c1cn(CC(=O)N2CCCC2)c2ccccc12	esBAF inh 72
O=S(=O)(N[C@H]1CC[C@H](CCn2cc(C3(O)CCCC3)nn2)O[C@H]1CO)c1ccc(Cl)cc1	none (no result: SKN-1 inh, NR3A LBD binder, NadD inh, Vif imaging, SMARCA2 activ)
O=C(c1cc(COc2ccc(F)cc2F)on1)N1CC2C[C@@H]3CC1C[C@H](C2)C3	esBAF inh 55
O=C(COc1ccccc1[N+](=O)[O-])Nc1ccccc1N1CCCC1	NR3A LBD binder 15.7 (no result: esBAF inh)
COCCN(C(=O)Cc1cccs1)C(C(=O)NCc1ccc(OC)cc1)c1ccc(C)cc1 (stereo unspecified)	Vif imaging 112
Cc1cccn2c(=O)c3cc(C#N)c(=NC(=O)c4ccco4)n(Cc4ccco4)c3nc12	none (no result: esBAF inh)
COc1c(-c2ccc(O)c(O)c2)oc2cc(O)cc(O)c2c1=O	NR3A LBD binder 16, Vif imaging inconclusive
Cc1noc(C)c1NC(=O)Nc1ccc2c(c1)C(=O)N([C@H](C)CO)C[C@@H](C)[C@H](CN(C)C(=O)Nc1ccc(F)cc1)O2	none (no result: SKN-1 inh, NR3A LBD binder, NadD inh, Vif imaging, SMARCA2 activ)
C[C@H](CO)N1C[C@H](C)[C@H](CN(C)C(=O)Nc2ccc3c(c2)OCO3)Oc2c(NS(=O)(=O)c3cccs3)cccc2C1=O	none (no result: SKN-1 inh, NR3A LBD binder, NadD inh, Vif imaging, SMARCA2 activ)
O=C(Nc1csc([N+](=O)[O-])c1)Nc1ccccc1Cl	NR3A LBD binder 39 (no result: esBAF inh)
O=S(=O)(Nc1ccc(-c2nc3cccnc3s2)cc1)c1cccs1	none
O=S(=O)(c1ccccc1)c1nc(Nc2cccc(O)c2)sc1Cl	NR3A LBD binder 10.7
O=C(CNc1cccc2ccccc12)N/N=C/c1ccc[nH]1	none
CCOC(=O)C1CCN(C(=O)COC(=O)/C=C/c2cccc(OC)c2OC)CC1	NR3A LBD binder 14.7
FC(F)C(F)(F)Oc1cccc(-c2n[nH]c(=S)n2Cc2ccccc2)c1	NR3A LBD binder 21 (no result: esBAF inh)
C#CCOCCOCCOCCNc1nc(N2CCN(C(=O)CCCCCCCCCCNC(=O)[C@H](CCCCN)n3cc(CCO)nn3)CC2)nc(N2CCN(C(=O)CCCCCCCCCCNC(=O)[C@H](CCCCN)n3cc(CCO)nn3)CC2)n1	none (no result: SMARCA2 activ)
O=C1CNC(=O)c2c(nc3n2CCC3)N1	NR3A LBD binder 10.6, SMARCA2 activ 7.8
Cc1ccc(NC(=O)CN(C)S(=O)(=O)c2cccs2)cc1F	esBAF inh 50.8
CCCOC1CCCN(C(=O)c2ccc3oc(C(C)C)nc3c2)C1 (stereo unspecified)	esBAF inh 44
Nc1nc(Cl)cc(N2CCC(c3cc(-c4ccc(Cl)cc4Cl)n[nH]3)CC2)n1	NR3A LBD binder 13
COc1ccccc1-c1coc2cc(O)cc(O)c2c1=O	esBAF inh 46
CCn1c(=O)c(C)nn2c3ccccc3nc12	SKN-1 inh 35
